Our source for the AC50 and activity, negative = inhibition values is PubChem BioAssay AID1851 (National Center for Advancing Translational Sciences (NCATS), 2009).

Values joined by “and” are separate entries in the source; they are usually repeats but may differ in a detail not shown here. Equal entries are not always repeated. Hit rate of the full screen: of about 16,000 compounds, about 2,600 (16%) were called active. Roughly 20% stayed inconclusive and do not appear here. Only a sample is shown. Some structures have more than one record in an assay (separate samples or runs), and their calls can disagree. Unmarked numbers belong to inactive results. Calls follow the shape of the dose curve; as a rule, active = well fitted curve in the direction sought with a large enough effect; inconclusive = small, poorly fitted or top-dose-only effect, or effect the other way; inactive = no such curve, though single readings can be large or run the other way.
% is scaled to controls: 0 for no effect and ±100 for the full control effect.

The target in the assay is Cytochrome P450 2D6 (Homo sapiens) (UniProt P10635). Kind of assay: Cytochrome panel assay with activity outcomes. Particulars: recombinant CYP, pro-luciferin dealkylation, luminescence, p450-cyp2d6; series mostly up to 57.1 µM.
Chain of Cytochrome P450 2D6 (Homo sapiens) (P10635 whole entry, looked up): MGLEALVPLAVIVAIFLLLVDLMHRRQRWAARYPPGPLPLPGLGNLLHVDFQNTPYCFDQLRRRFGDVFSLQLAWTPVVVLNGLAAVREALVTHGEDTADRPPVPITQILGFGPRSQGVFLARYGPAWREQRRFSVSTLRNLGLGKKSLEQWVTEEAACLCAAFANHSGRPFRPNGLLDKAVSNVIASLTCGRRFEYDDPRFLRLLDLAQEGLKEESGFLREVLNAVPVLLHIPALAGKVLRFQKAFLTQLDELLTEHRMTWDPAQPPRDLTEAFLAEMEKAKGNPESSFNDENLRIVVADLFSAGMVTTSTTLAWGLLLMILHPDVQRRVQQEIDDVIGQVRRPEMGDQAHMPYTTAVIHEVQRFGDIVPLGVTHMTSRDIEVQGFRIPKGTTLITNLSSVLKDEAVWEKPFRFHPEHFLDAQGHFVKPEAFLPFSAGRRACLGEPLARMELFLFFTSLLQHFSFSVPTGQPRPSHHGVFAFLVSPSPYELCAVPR
On to `CC1CCN(C(=S)c2ccc(O)cc2)CC1`, for which the AC50 (commonly the concentration giving half of the maximal activity seen) was “inactive”.

For `Cc1ccc(S(=O)(=O)O/N=C2/CCCc3occc32)cc1`, the AC50 entry is “inactive”.

`COc1ccc2c(c1)Cc1cc(N=[N+]([O-])c3ccc4c(c3)Cc3cc(OC)ccc3-4)ccc1-2`: the activity, negative = inhibition is -7.57% [at 11.4 µM].

Turning to `N#CC(c1ccc(Cl)cc1)(c1ncc(C(F)(F)F)cc1Cl)N1CCOCC1` (stereo not given), the AC50 result was “inactive”.

Turning to `Cc1cc2c(nc1C)CCCN2CC(O)CN1CCCc2nc(C)c(C)cc21`, the activity, negative = inhibition was -7.07% [at 11.4 µM].

Consider `CNc1nc(-c2c(C)noc2C)nc2ccccc12`, for which the AC50 result is “inactive”.

On to `N[C@@H](C(=O)O)c1ccc(C(=O)O)c(O)c1`, for which the AC50 entry is “inactive”.

With `CC(=O)Nc1nnc(SCc2ccc(F)cc2)s1`, the AC50 result is “inactive”.

Regarding `COc1ccccc1C(OC(=O)c1cccs1)C(=O)NCC1CCCO1` (stereo not given), the AC50 entry is “inactive”.

For the compound `Cc1cn(CC[C@H](N)C(=O)O)c(=O)[nH]c1=O`, the activity, negative = inhibition was -3.77% [at 11.4 µM].

Turning to `COC(=O)c1ccc(NC(=O)Cn2nc(-c3ccncc3)nc2SCC(=O)Nc2nccs2)cc1`, the AC50 is 10 µM (active).

With `CCCCN=c1sc(C(=O)OC)cc(=O)n1CCCC`, the AC50 entry was “inactive”.

In the case of `CC(C)C12CN3CC(C(C)C)(CN(C1)C3c1ccco1)C2=O` (stereo not given), the AC50 entry was “inactive”.

For the compound `COc1cc(Cl)c(CC(=O)c2c[nH]c3ccccc23)cc1OC`, the activity, negative = inhibition is -18% [at 11.4 µM].

For the compound `CC(=O)c1ccc(OC(=O)C2c3ccccc3Oc3ccccc32)cc1`, the AC50 entry was “inactive”.

`O=C1[C@H]2[C@H]3[C@H](O)[C@H](O)C/C(=N/OC[C@@H](O)COCc4ccco4)[C@@H]3CC[C@@H]2C(=O)N1Cc1ccc2c(c1)OCO2`: the activity, negative = inhibition was 0.398% [at 11.4 µM].

As for `Nc1cc(N)nc(SCC(=O)NNC(=O)c2ccc(Cl)cc2)n1`, the AC50 entry was “inactive”.

For the compound `NNc1nncc2ccccc12`, the AC50 result was “inactive”.

Regarding `C=C(C)C1CC=C(C)/C(=N/NC(=O)c2ccc(NC(=O)c3cccc(C)c3)cc2)C1` (stereo not given), the AC50 entry was “inactive”.

As for `CC(Oc1ccccc1)c1ccnn1S(=O)(=O)c1ccccc1` (stereo not given), the AC50 entry was “inactive”.

As to `Clc1ccccc1-c1cncnc1NCc1cccs1`, the concentration at half-maximal activity (AC50) was 10 µM (active).

Take `Cc1noc(C)c1-c1ccc2ncnc(NCc3cccs3)c2c1`: the AC50 is 20 µM (active).

For `CCCN(CCC)C(=O)[C@@H](CCC(=O)O)NC(=O)c1ccccc1`, the AC50 entry is “inactive”.

With `CC(C)=NO[C@@H](C)CN1CCCCc2nc(C)c(C)cc21`, the AC50 is 2.51 µM (active).

Regarding `N[C@H](C(=O)O)[C@@H]1C[C@@H]1C(=O)O`, the AC50 entry was “inactive”.

In the case of `C=CCn1c(SCC(=O)NC2CCCCC2)nnc1C1CCCCC1`, the AC50 result was “inactive”.

With `O=[N+]([O-])c1ccc(N2CCCC2)cc1NCc1ccccc1`, the AC50 entry is “inactive”.

Consider `CCCn1nc(NC(=O)CC(C)C)c2cc3ccccc3nc21`, for which the AC50 entry was “inactive”.

In the case of `CCCCCCCCCCCCC/C=C\[C@@H](O)[C@@H](N)CO`, the AC50 is 15.8 µM (active).

For `CN(C)CCOC(=O)[C@@H](c1ccccc1)C1(O)CCCC1`, the activity, negative = inhibition is -6.43% [at 25.6 µM].

As for `Cc1ccc(S(=O)(=O)NCCSc2nnnn2C)cc1`, the AC50 result was “inactive”.

For `O=C(O)c1cc(N=Cc2ccccc2O)cc(C(=O)O)c1`, the activity, negative = inhibition was 7.13% [at 11.4 µM].

As to `NS(=O)(=O)c1ccc(N=Nc2cc3ccccc3c(C(=O)O)c2O)cc1`, the activity, negative = inhibition was 4.38% [at 11.4 µM].

Take `N=c1n(CCN2CCOCC2)c2ccccc2n1CC(=O)c1ccc(Cl)c(Cl)c1`: the AC50 was 2 µM (active).

Consider `Nc1nc(Nc2ccccc2)nc2c1ncn2[C@@H]1O[C@@H](CO)[C@H](O)[C@@H]1O`, for which the AC50 entry was “inactive”.

As for `COc1ccccc1CNc1ccnc(-c2ccc3c(c2)OCO3)n1`, the AC50 was 0.794 µM (active).

As to `Cc1cc(Cl)ccc1OCC(=O)Nc1nc(N)nc(N)n1`, the activity, negative = inhibition is 14% [at 11.4 µM].

Consider `Cc1nc2ncnn2c(C)c1CCC(=O)Nc1ccc(S(=O)(=O)N2CCCCCC2)cc1`, for which the AC50 entry is “inactive”.

Consider `O=C(NNC(=O)c1ccccc1-n1cccc1)c1ccc(Cl)c(Cl)c1`, for which the AC50 result was “inactive”.

Regarding `Cc1noc(NS(=O)(=O)c2ccc(N)cc2)c1C`, the AC50 entry is “inactive”.

For the compound `O=[N+]([O-])c1ccccc1N=Nc1c(O)[nH]c2ccc(S(=O)(=O)O)cc12`, the activity, negative = inhibition was -12.1% [at 11.4 µM].

Take `CCOCC(=O)Nc1cc(C(=O)Nc2cccc(C)c2C)ccc1Cl`: the AC50 result is “inactive”.

As for `O=C(NCc1ccccc1)c1ccc2c(c1)C(=O)N(CC1CCCO1)C2=O` (stereo not given), the AC50 entry is “inactive”.

On to `O=C(CN1C(=O)c2ccccc2C1=O)NC1(C(=O)O)CCCC1`, for which the activity, negative = inhibition is 2.83% [at 11.4 µM].

Consider `COc1cc2c(cc1NC(=O)Nc1ccccc1)oc1ccccc12`, for which the AC50 was 10 µM (active).

Consider `COc1ccc(NC(=O)COC(=O)c2c(-c3ccccc3)noc2C)cc1`, for which the AC50 entry is “inactive”.

Turning to `CN(C)c1ncnc2ccc(-c3ccccc3C#N)cc12`, the AC50 result is “inactive”.

For `CCNc1ncc2nc(-c3ccc(OC)cc3)c(=O)n(Cc3ccc(F)cc3)c2n1`, the AC50 entry is “inactive”.

In the case of `COc1ccc(CNc2ncncc2-c2cccc(NS(C)(=O)=O)c2)c(OC)c1`, the AC50 was 25.1 µM (active).

Take `CC(=O)OC[C@@H]1O[C@@H](O/N=C2/C[C@@H](O)[C@@H](O)[C@@H]3[C@@H]4C(=O)N(C(C)(C)C)C(=O)[C@H]4CC[C@@H]23)[C@H](OC(C)=O)[C@H](OC(C)=O)[C@@H]1OC(C)=O`: the activity, negative = inhibition was -13.3% [at 11.4 µM].

For `Cc1cc2c(nc1C)CCCN2C[C@H](O)CN1CCCc2nc(-c3ccc(Br)cc3)ccc21`, the AC50 is 3.16 µM (active) and the activity, negative = inhibition was -14.3% [at 11.4 µM].

As for `CN1CCN(c2ncc3nc(-c4cn(C)c5ccccc45)c(=O)n(C)c3n2)CC1`, the AC50 entry is “inactive”.

For `CCOC(=O)C1=C(O)/C(=C\c2ccc(OC)c(OC)c2)N=C1C`, the AC50 entry is “inactive”.

Turning to `Cc1ccc(-c2nc(-c3nccc4ccccc34)oc2-c2ccccc2)cc1`, the activity, negative = inhibition is -9.6% [at 11.4 µM].

`Cc1ccc(S(=O)(=O)NC(=O)Nc2ncn[nH]2)cc1`: the activity, negative = inhibition is 4.38% [at 11.4 µM].

With `O=C(/C=C/c1ccc2c(c1)OCO2)NCCSCc1cccc(Cl)c1`, the AC50 is 0.355 µM (active).

In the case of `COc1ccccc1OCCn1cc(C(=O)c2ccco2)c2ccccc21`, the AC50 entry is “inactive”.

Turning to `O=C(CCCc1ccccn1)c1ccccc1`, the activity, negative = inhibition is -16.5% [at 11.4 µM].

Regarding `CC[N+](CC)(CC(=O)Nc1c(C)cccc1C)Cc1ccccc1`, the AC50 is 0.00794 µM (active).

With `COc1ccc2oc(=O)c(NC(=O)C3CCCCC3)cc2c1`, the AC50 result was “inactive”.

For `Cn1c(-c2ccc(Br)cc2)cnc1NCc1cccnc1`, the AC50 was 0.501 µM (active).

Take `OCCCN=C1CCCCC1`: the activity, negative = inhibition is -10.2% [at 11.4 µM].

On to `CC1(C)CC(=O)c2cn3ncnc3nc2C1`, for which the AC50 result was “inactive”.

Turning to `CC(C)(C)C(=O)[C@H]([C@@H](c1ccccc1)N1CCOCC1)N1CCOCC1`, the activity, negative = inhibition is 6.76% [at 11.4 µM].

`Cc1nn(Cc2ccc(Cl)cc2)c(C)c1NC(=O)Cn1nc([N+](=O)[O-])c(Cl)c1C`: the AC50 entry is “inactive”.

Turning to `COc1ccc(/C=C/c2ccncc2)cc1`, the AC50 was 8.91 µM (active).

Take `CO[C@H]1COC(=O)CCC[C@@H](C)[C@H](OC)COC(=O)[C@H]2CCCN2C(=O)C/C=C\[C@@H]1C`: the activity, negative = inhibition is 6.78% [at 11.4 µM].

`CN1C[C@H](c2ccccc2)C(O)([C@]2(c3ccccc3)CN(C)C[C@@H](c3ccccc3)C2=O)[C@H](c2ccccc2)C1` (stereo not given in full): the activity, negative = inhibition was -18.6% [at 11.4 µM].

In the case of `CC[C@H](C)C(=O)O[C@@H]1C[C@H](C)C=C2C=C[C@H](C)[C@@H](CC[C@H]3C[C@@H](O)CC(=O)O3)[C@H]21`, the activity, negative = inhibition is -10.6% [at 25.6 µM].

Regarding `COc1ccc(C(=O)N2CCC3(CCN(Cc4ccc(C#N)cc4)CC3)CC2)cc1`, the AC50 result is “inactive”.

Regarding `CN1CCN(c2ncnc3ccc(-c4ccc5c(c4)OCO5)cc23)CC1`, the AC50 was 0.251 µM (active).

Regarding `O=C1C(C2=NC(C(=O)O)C3C(=O)N(c4ccc(Cl)cc4)C(=O)C23)=C(O)c2ccccc21` (stereo not given), the AC50 entry was “inactive”.

For `c1ccc(C2=NN[C@@H]3c4ccccc4-c4ccccc4N3C2)cc1`, the activity, negative = inhibition is -17.6% [at 11.4 µM].

For `CC(C)(C)c1ccc(NS(=O)(=O)c2ccc(N)cc2)cc1`, the activity, negative = inhibition is 18.9% [at 11.4 µM].

Turning to `Cc1nnc(SCC(=O)NCC2CCCCC2)n(N)c1=O`, the AC50 entry was “inactive”.

Regarding `Cc1nc2cnc(Oc3cccc(Cl)c3)nc2n(C2CC2)c1=O`, the AC50 entry was “inactive”.

Take `O=C(c1ccco1)N1CCN(C(=O)c2nn3cccnc3c2Cl)CC1`: the AC50 entry is “inactive”.

As for `CCOc1ccc(C(C)=O)cc1N1C(=O)C2C3C=CC(C3=C(C)C)C2C1=O` (stereo not given), the AC50 entry is “inactive”.

`COC(=O)c1c(NC(=O)C(C)(C)C)sc2c1C(C(=O)OC)CC2` (stereo not given): the AC50 entry is “inactive”.

On to `CS(=O)(=O)N1CCC2(CCCN(c3ccncc3)C2)CC1`, for which the AC50 result was “inactive”.

In the case of `CC(C)CC(C(=O)NCC1CCCO1)N(C(=O)Cn1nnc(-c2ccc(F)cc2)n1)c1cccc(C(F)(F)F)c1` (stereo not given), the AC50 was 12.6 µM (active).

As for `NCS(=O)(=O)O`, the activity, negative = inhibition is 6.1% [at 11.4 µM].

As to `COc1ccccc1CNc1ncncc1-c1ccccc1C(F)(F)F`, the AC50 was 2 µM (active).

Take `C/C(CCN1CCCCc2nc(C)c(C)cc21)=N\O[C@@H](C)c1cn([C@H](CO)Cc2ccccc2)nn1`: the activity, negative = inhibition is -8.6% [at 11.4 µM] and -9.25% [at 11.4 µM].
